MazF activator – MazEF (E. coli) toxin RNase activation; FAM/BHQ RNA-DNA oligo cleavage fluorescence, 5 h; 350,000 tested, 0.32% active; P0AE70; activation, % at 20 µM; in the data active means activation above about 50%
Target sequence (P0AE70 whole entry, looked up): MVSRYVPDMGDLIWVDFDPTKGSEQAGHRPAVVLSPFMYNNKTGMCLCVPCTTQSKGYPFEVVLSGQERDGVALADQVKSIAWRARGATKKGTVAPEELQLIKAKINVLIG
GDH-TPI counter – inhibits GDH-TPI coupling enzymes, artifact for Mtb FBA screen. 360,000 tested, 1.2% active. inhibition, % at 4.8 µM. GDH-TPI coupled enzyme counterscreen, NADH absorbance;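 further: 0% = DMSO wells and 100% = wells lacking the enzyme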
Mtb betalactam – beta-lactam sensitization of Mtb H37Rv | M. tuberculosis H37Rv growth with meropenem, percent inhibition | inhibition, % at 25 µM | 330,000 tested, 0.27% active | AID 434955; call rule not given here;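 further: growth measured after seven days incubation then overnight dye step; 0% = bacteria only wells and 100% = bacteria with antibiotic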
CCHF vOTU inh-1 – blocks the CCHF virus ovarian tumor domain protease. CCHFV vOTU protease, Pep-AMC fluorescence. inhibition, % at 11.5 µM. 370,000 tested, 0.55% active. AID 651958; further: 0% = vehicle wells with enzyme and 100% = no enzyme wells
FBA Mtb inh – inhibits M. tuberculosis FBA enzyme. P9WQA3. purified M. tuberculosis FBA, fluorescence read-out. inhibition, % at 1 µM. 360,000 tested, 2.3% active; in the data active means inhibition above about 27%;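 further: 0% = vehicle and 100% = reference inhibitor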
Target sequence (P9WQA3 whole entry, looked up): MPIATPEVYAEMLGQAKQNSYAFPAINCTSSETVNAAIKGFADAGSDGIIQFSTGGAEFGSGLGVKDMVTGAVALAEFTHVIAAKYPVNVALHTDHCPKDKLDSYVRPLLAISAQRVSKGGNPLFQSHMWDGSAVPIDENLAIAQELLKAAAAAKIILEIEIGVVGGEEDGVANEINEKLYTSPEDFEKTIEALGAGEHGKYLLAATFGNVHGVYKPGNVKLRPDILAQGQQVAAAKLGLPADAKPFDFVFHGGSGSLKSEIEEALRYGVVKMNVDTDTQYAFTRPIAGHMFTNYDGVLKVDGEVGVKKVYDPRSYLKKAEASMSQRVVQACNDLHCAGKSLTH
CCHF vOTU inh-2 – CCHFV vOTU protease inhibition, confirmation. inhibition, % at 11.5 µM. Recombinant CCHFV vOTU, Pep-AMC fluorescence. 1,900 tested, 17% active. shares compounds with CCHF vOTU inh-1
Numbers without * were called inactive; x = not tested or not shown. Compounds with a hit are over-represented: about 4% of the library has one in this group of screens. Unless noted, no stated cut-off is given here; in the data, active means inhibition above about 30%; inactive means the rest.

SMILES | MazF activator | GDH-TPI counter | Mtb betalactam | CCHF vOTU inh-1 | FBA Mtb inh | CCHF vOTU inh-2
COCC(=O)OC1CCn2c1nc1c2C(=O)C(C)=C(NC(C)=O)C1=O (stereo not given) | 18 | 0 | x | 100* | 0 | 100*
COc1ccc(OCCCN2CCC(C(O)(c3ccccc3)c3ccccc3)CC2)cc1 | x | x | x | 25 | x | x
CCc1c(C(=O)N/N=C/c2ccsc2)csc1C | 8 | 2 | -4 | 30* | -4 | -16
CC(=O)Nc1ccc(C=NNc2ccc([N+](=O)[O-])cc2S(=O)(=O)Nc2ccccc2C(=O)O)cc1 | 3 | 10 | -5 | 24 | 0 | x
COc1ccc(-c2sc3cc(OC)c(OC)cc3c2-c2ccc(O)cc2)cc1 | -10 | -2 | -4 | 33* | 4 | -1
COc1ccc(OC)c(S(=O)(=O)N2CCC3(CC2)OCCN3S(=O)(=O)c2ccccc2)c1 | 6 | -6 | -2 | 34* | 3 | -10
Cc1ccc(-c2cc(-c3nnc(SCC(=O)N4c5ccccc5Sc5ccc(Cl)cc54)n3N)[nH]n2)cc1 | x | x | x | 3 | x | x
Cc1cccc2cc(/C=C3\N=C(c4ccccc4)OC3=O)c(N3CCOCC3)nc12 | -75 | 6 | 95 | 7 | -3 | x
COC(=O)C1CN(C2CC2)CCS(=O)(=O)N1Cc1cn(Cc2ccc(F)cc2)nn1 (stereo not given) | x | x | x | 1 | x | x
CCN(C(=O)CSc1nccc(=O)[nH]1)C1CCCCC1 | 3 | 10 | 30 | 4 | 3 | x
COc1cccc(CN(C(=O)COc2ccccc2[N+](=O)[O-])C2CCS(=O)(=O)C2)c1 (stereo not given) | -16 | 1 | 12 | x | 4 | x
c1cncc(-c2nc3ccccc3[nH]2)c1 | 14 | 10 | 7 | -3 | 4 | x
CCCN1CCCCC(NC(=O)c2ccc(F)c(F)c2)C1=O (stereo not given) | x | x | x | -7 | x | x
CC1=NN(c2ccc(Cl)cc2)C(=O)C1 | -2 | -1 | 1 | 41* | 1 | -11
CC1CC1C(=O)N1CCN(S(=O)(=O)c2cc(C(F)(F)F)cc(C(F)(F)F)c2)CC1 (stereo not given) | -5 | 0 | -2 | 30* | -3 | -11
O=C(CC1CCCC1)N1CC[C@H]2[C@H](CCCN2Cc2ccc(F)cc2)C1 | x | x | x | 6 | x | x
Nc1c(C(=O)Nc2ccccc2)sc2nc(-c3cccnc3)ccc12 | x | x | 86 | -4 | x | x
O=C(CCN1C(=O)/C(=C\C=C\c2ccccc2)SC1=S)Nc1cccc(C(=O)O)c1 | -12 | 4 | 0 | 33* | -9 | 5
CC(CC(=O)N1CCc2ccccc21)n1cccn1 (stereo not given) | 6 | -7 | -2 | 35* | -4 | -8
CCCCCCn1cc(CN2CC=CS2(=O)=O)nn1 | x | x | x | 1 | x | x
CC(=O)c1c(C)[nH]c(C(=O)OCC(=O)NNC(=O)c2ccc([N+](=O)[O-])cc2)c1C | 4 | 15 | 23 | 35* | -1 | -12
CN(C)c1ccc(/C=C/C(=O)c2ccc(O)cc2)cc1 | -411 | 16 | x | 35* | -19 | -5
CC1(C)CC2CC(C)(CN2C(=O)COC(=O)c2ccccc2C(F)(F)F)C1 (stereo not given) | 3 | -4 | -6 | 33* | -2 | 16
O=C(Nc1cc([N+](=O)[O-])ccc1O)NC1CCS(=O)(=O)C1 (stereo not given) | 3 | 2 | -6 | 36* | -9 | -6
COc1ccc(/C=C(/NC(=O)c2ccccc2OC)C(=O)Nc2ccc(C(=O)O)cc2)cc1 | -3 | 19 | 5 | 12 | -3 | x
SMILES | MazF activator | GDH-TPI counter | Mtb betalactam | CCHF vOTU inh-1 | FBA Mtb inh | CCHF vOTU inh-2
O=C(OCC(=O)N1CCOCC1)c1ccccc1O | -2 | -5 | 2 | 3 | 0 | x
CC(C)=CCC[C@H](C)CC1Cc2[nH]c(=S)[nH]c(=O)c2C(c2ccc(Cl)cc2)O1 (stereo not given in full) | x | x | x | 30* | x | -8
COc1cccc(CNC(=O)CSCc2cnn(-c3ccccc3)c2-n2cccc2)c1 | 1 | 6 | -5 | 36* | 3 | 7
CCCCCCCCNS(=O)(=O)CCNCc1ccc(OC)cc1 | 0 | 5 | x | 32* | -1 | 6
COc1ccc(Br)cc1C=NNS(=O)(=O)c1ccc(C)cc1 | -2 | 8 | x | 10 | -1 | x
Nn1c(SCC(=O)Nc2cc(C(F)(F)F)ccc2Cl)nnc1-c1n[nH]c2c1CCC2 | x | x | x | -5 | x | x
CCN(CC)S(=O)(=O)c1cc(NC(=O)CN2C(=O)NC(C)(c3ccccc3)C2=O)ccc1C (stereo not given) | 1 | 17 | -1 | 34* | -1 | 4
O=C(CCc1ccccc1)N[C@H]1[C@@H](OC(=O)C2CC2)CCC[C@@]12C(=O)N(Cc1ccccc1)c1ccccc12 | x | x | x | 1 | x | x
CCOc1ccc(NC(=O)N(CCN2CCOCC2)Cc2ccc3c(c2)CCCN3CC)cc1 | 8 | 0 | -13 | 41* | 1 | -17
COc1cc(/C=C(\C(=O)O)c2ccc(S(=O)(=O)N3CCCC3)s2)ccc1OCCC(C)C | -7 | 9 | x | 32* | 1 | 13
CN(CC(=O)Nc1ccc(F)cc1)C(=O)C1CCN(S(=O)(=O)c2ccc3c(c2)OCCO3)CC1 | -1 | 4 | -1 | 34* | 1 | -16
O=C(CCN1C(=O)S/C(=C\c2cccs2)C1=O)Nc1nccs1 | -13 | -2 | -8 | 14 | -1 | x
COc1ccccc1-n1c(=O)[nH]c2c(C(N)=O)nc(CC(C)C)nc21 | -5 | 3 | 6 | 2 | 16 | x
O=c1cc(-c2ccccc2)oc2ccc(Cl)cc12 | -1 | 0 | x | -4 | 2 | x
O=C(CC1S/C(=N/N=C/c2ccco2)NC1=O)Nc1cccc(Cl)c1Cl (stereo not given) | -22 | 42* | -1 | 33* | 0 | -7
O=C(CSc1nnc(-c2ccc(Cl)cc2)n1C1CCCCC1)NN=Cc1c(O)ccc2ccccc12 | x | x | x | 10 | x | x
Cc1nc2ccccc2c(=O)n1/N=C/c1ccc(O)cc1O | 8 | 25 | 4 | 6 | 1 | x
COc1cc2c(ccc3c4cc(OC)c(OC)cc4c[n+](C)c23)cc1O | -4 | 28 | x | 19 | -5 | x
O=C(COC(=O)c1cccs1)NCCN1C(=O)CSC1=O | -4 | 7 | -10 | 1 | 1 | x
CCNC(=O)N(C)[C@H]1C[C@H]2c3[nH]c4cccc(-c5ccc6c(c5)OCO6)c4c3CCN2C[C@H]1[C@H](C)O | x | x | x | -7 | x | x
COC(=O)C1=C(C(=O)OC)SC2(S1)C(C(=O)OC)=C(C(=O)OC)Sc1c2ssc1=O | -25 | 17 | x | 32* | 4 | 9
CCCCn1c(NC(=O)c2ccccc2)c(C#N)c2nc3ccccc3nc21 | -13 | 15 | x | 121* | 20 | 90*
CCc1ccc(/C=c2\s/c(=C\C(=O)C(C)(C)C)[nH]c2=O)cc1 | 1 | 7 | 100 | 36* | -4 | 8
CCc1nnc(N/N=C/c2ccc(N3CCC(C)CC3)c([N+](=O)[O-])c2)n1N | 0 | 26 | 99 | 88* | -5 | -5
CC1=NN(c2ccccc2)C(=O)/C1=C/c1ccc(Cl)cc1 | 6 | -1 | 6 | 89* | 0 | -27
CCN(CC)CCNC(=O)c1cn(CCOC)c(=O)c2c1c1ccccc1n2C | 11 | 17 | 2 | -33 | 25 | x

Screening data deposited in PubChem BioAssay by several laboratories.
